14-3-3 Bad PPI = disrupts binding of bovine 14-3-3 zeta to phospho-Bad peptide | P63103 | TR-FRET 14-3-3zeta/Dy647-pBad peptide displacement, 1 h | inhibition, % at 21.7 µM | hit rate 0.71% among 220,000 | AID 781;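 active = inhibition above about 70%, limit read from the data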;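 also: 0% = full 14-3-3 plus peptide FRET controls and 100% = background without 14-3-3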
Mcl-1 Bim block = human Bim-Mcl-1 interaction inhibition | AID 1009 | Q07820 | hit rate 0.1% among 190,000 | inhibition, % at 10 µM | Bead-based flow cytometry, Bim peptide-Mcl-1 binding; in the data active = inhibition above about 40%;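 also: 0% = no compound tracer wells and 100% = peptide blocker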
eIF4E 4G PPI = blocks eIF4E binding to eIF4G. P63073+Q04637. TR-FRET eIF4E-eIF4GI(517-606) binding, 2 h. inhibition, % at 21.7 µM. hit rate 0.37% among 220,000;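 also: 0% = full FRET control wells and 100% = background wells lacking eIF4GI fragment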
Mcl1 Bid PPI = disrupts binding of human Mcl-1 to Bid peptide. Q07820. TR-FRET Mcl-1/Bid-Dy647 peptide binding, 1536-well. inhibition, % at 21.7 µM. hit rate 0.97% among 220,000. AID 1021;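 active = compounds that cut the binding signal by more than half at the single screening dose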;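 also: His-tagged Mcl-1 with europium anti-His antibody binding Bid BH3 peptide; 0% = Mcl-1 plus peptide wells and 100% = peptide-only wells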
Mcl1-Noxa inh = Mcl-1/Noxa interaction inhibition; AID 1022; hit rate 1.5% among 220,000; TR-FRET Mcl-1/Noxa peptide binding, 2 h; Q07820; inhibition, % at 21.7 µM;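 active = compounds that cut the protein-peptide binding signal by more than 50% relative to plate controls in a single-dose test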;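 also: His-tagged Mcl-1 with rhodamine Noxa BH3 peptide and terbium anti-His antibody; 0% = Mcl-1 plus Noxa peptide wells and 100% = peptide-only wells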
p47phox inh = p47phox (human) inhibition | p47phox/p22phox peptide binding, fluorescence polarization, 2 h | inhibition, % at 24.7 µM | hit rate 0.53% among 220,000 | AID 1274;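 also: 0% = p47phox with labelled peptide and 100% = labelled peptide alone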
Target sequence (P14598 whole entry, looked up): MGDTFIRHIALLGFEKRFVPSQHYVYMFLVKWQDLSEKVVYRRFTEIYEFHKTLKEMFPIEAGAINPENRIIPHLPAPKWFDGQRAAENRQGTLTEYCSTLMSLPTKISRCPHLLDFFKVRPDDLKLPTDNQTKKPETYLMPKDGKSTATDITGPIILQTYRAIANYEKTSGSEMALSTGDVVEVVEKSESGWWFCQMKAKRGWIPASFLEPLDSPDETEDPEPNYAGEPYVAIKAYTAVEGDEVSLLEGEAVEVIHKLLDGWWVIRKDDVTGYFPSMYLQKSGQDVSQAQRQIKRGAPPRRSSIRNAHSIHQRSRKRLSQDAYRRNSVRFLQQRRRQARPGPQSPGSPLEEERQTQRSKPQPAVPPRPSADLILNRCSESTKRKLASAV
The depositor's hits bear a star; . = not tested or not shown; [ ] = remark or other dose. Sampled rows, rich in hits. Any-hit rate of the full collection: about 3.3%.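 The calls were made as follows, unless noted: active = inhibition above about 30% (limit read from the data); inactive = the rest.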

SMILES	14-3-3 Bad PPI	Mcl-1 Bim block	eIF4E 4G PPI	Mcl1 Bid PPI	Mcl1-Noxa inh	p47phox inh
Cc1ccc2c(c1)N(CCC(=O)NCCN1CCOCC1)C(=O)CO2	-9	-3	-9	-7	52*	7
COc1ccc(C2C(C#N)=C(N)OC3=C2C(=O)CC(C)C3)c(OC)c1OC (centres undefined)	-2	-6	-2	53*	18	-14
Cc1ccc(C(=O)O)cc1-c1ccc(C=C2C(=O)c3ccccc3C2=O)o1	25	2	7	-55	57*	-62
CCOC(=O)c1ccc(S(=O)(=O)NNC(=O)COc2cccc(C)c2)cc1	-1	0	2	-51	10	-3
COc1ccc(NC(=O)NCCCN2CCN(c3cc(C)ccc3C)CC2)cc1	7	2	-2	-14	55*	-7
COc1cccc(OCc2cc(/C=N/Nc3ccc(C(=O)O)cc3)ccc2OC)c1	1	.	-6	-34	67*	-24
O=C(O)/C=C/C(=O)Nc1ccc(Oc2ccc(NC(=O)/C=C/C(=O)O)cc2)cc1	11	0	13	-21	66*	-7
Cc1ccc(-c2nc3s/c(=C\c4ccco4)c(=O)n3n2)cc1	-4	-3	0	22	52*	-20
CCOC(=O)C1CCN(Cc2ccc(O)c(OC)c2)CC1	84*	-1	-5	18	10	-3
CC(C)c1nnc(NC(=O)Cc2cccs2)s1	9	-1	2	28	7	-2
CCn1cc(CNC(=O)CCc2nnc(CCC3CCCCC3)o2)cn1	11	-2	1	6	11	0
Oc1c(CN2CCN(c3ccccc3)CC2)cc(Br)c2cccnc12	-12	.	-10	-188	-106	-80
COc1cc2c(cc1OC)CN(Cc1cccs1)CC2	74*	-1	0	40	26	-2
Cc1ccc(C)c(S(=O)(=O)Nc2cc(SCC(=O)O)c(O)c3ccccc23)c1	84*[fluorescence artefact?]	4	34*[fluorescence artefact?]	-16	79*	7
O=C(COC(=O)c1cc(-c2cccs2)nn1-c1ccccc1)Nc1ccc(Cl)c([N+](=O)[O-])c1	-3	-6	6	-26	2	-22
COc1ccc(C2CC(=O)Oc3c(C(CCN4CCCC(C)C4)c4ccc(N(C)C)cc4)c(OC)cc(OC)c32)cc1 (centres undefined)	0	.	43*	-98	15	9
CCc1cc2c3c(c1)C1(C(=O)N3C(C)(C)C=C2C)C(C#N)=C(N)Oc2[nH]c(=O)[nH]c(=O)c21 (centres undefined)	-5	1	0	1	18	-11
COc1ccc(CNC(=O)c2n[nH]c3ccccc23)cc1OC	4	0	0	55*	5	7
CCOC(=O)C(C(=O)OCC)C(C[N+](=O)[O-])c1ccccc1 (centres undefined)	-3	0	2	-17	26	-5
C#CCN1C(=O)S/C(=C/C=C/c2ccc(N(C)C)cc2)C1=O	-10	-4	-5	-39	44	44*
N#Cc1cccc(N=c2ssnc2Cl)c1	50	-2	54*	-9	13	23
CC1(C(=O)Nc2c(F)c(F)c(F)c(F)c2F)CC1(Br)Br (centres undefined)	4	.	2	-21	-2	0
COc1cc(/C=C2/C(=O)c3cccc([N+](=O)[O-])c3C2=O)c(Br)cc1O	-8	6	12	-28	88*	-74
CCCS(=O)(=O)N1CCCC(C(=O)NC2CCCCC2)C1 (centres undefined)	-13	1	-7	-3	-9	-8
COc1ccccc1N1C(=O)C2CC(C)=C(C)CC2C1=O (centres undefined)	-7	1	2	2	14	-7
SMILES	14-3-3 Bad PPI	Mcl-1 Bim block	eIF4E 4G PPI	Mcl1 Bid PPI	Mcl1-Noxa inh	p47phox inh
CCc1c(C)sc(NC(=O)C2CCCCC2C(=O)O)c1C(N)=O (centres undefined)	23	0	55*	-27	7	17
Clc1cccc2sc(N3CCCCC3)nc12	-13	0	0	-7	-4	-2
N/C(=N\O)C1COc2ccccc2O1 (centres undefined)	84*	-2	0	27	4	0
COc1cc(/C=C(\C#N)c2nc3ccccc3s2)cc([N+](=O)[O-])c1O	28	4	18	49	99*	-86
c1ccc(OCc2nnc3sc(-c4cccs4)nn23)cc1	20	-12	27	17	1	-8
COC(=O)c1cccc(OCC(O)Cn2ccnc2)c1 (centres undefined)	-3	-1	4	91*	9	-5
CC(/C=N/NC(=O)c1sc(N)nc1C)=C\c1ccccc1	-7	-1	8	0	19	-4
O=C(Cc1cccs1)Nc1nnc(SCc2cccc3ccccc23)s1	-6	-3	10	18	68*	-23
CCOC(=O)Nc1sc(=S)n(C)c1C	84*	-3	-4	-31	17	-7
COc1ccccc1N1CC(C)(C)C(=O)N(C(=O)c2ccc(Cl)cc2)C1=S	0	.	-3	-12	-10	2
Cc1ccc([N+](=O)[O-])cc1NC(=O)CN1CCCCC1	11	-3	1	-28	6	-5
Cc1ccc(-c2ccc(/C=N/NC(=S)Nc3ccccc3)o2)cc1[N+](=O)[O-]	-3	-3	-12	-121	-33	-31
Cc1ccc(C(=O)NC2CCS(=O)(=O)C2)cc1S(=O)(=O)N1CCCCCC1 (centres undefined)	11	1	2	-19	3	6
COc1ccc(NC(=O)c2nc3nccc(C)n3n2)cn1	-4	0	-2	-22	-15	-23
Cc1nnc(NC(=O)CSc2ccc(-c3ccco3)nn2)s1	0	4	13	-56	56*	-3
CCN1CCN(Cc2ccc(NC(=O)c3ccc(C)c(NC(=O)c4c[nH]c5cc(C(F)(F)F)ccc5c4=O)c3)cc2C(F)(F)F)CC1	-85	.	-5	-5	-78	73*
COc1ccc(CN2CCN(CCCCOc3ccc(Cl)cc3)CC2)c(OC)c1OC	47	-5	-1	34	37	-3
COc1ccc(CNC(=O)c2noc(C)c2[N+](=O)[O-])cc1	-3	-2	-1	-15	14	33*

Assay outcomes deposited in PubChem by several laboratories.
